# Compound activity deposited in PubChem BioAssay by National Center for Advancing Translational Sciences (NCATS).
# D2 ag-1 – activates the human D2 dopamine receptor. 360,000 tested, 0.084% active. P14416. DiscoveRx PathHunter D2 beta-arrestin, luminescence, 90 min; 100% = 57 uM dopamine signal. activation, % (no concentration beside the values); in the data active means activation above about 40%; inconclusive means between about 15% and that limit
# Target sequence (P14416 whole entry, looked up): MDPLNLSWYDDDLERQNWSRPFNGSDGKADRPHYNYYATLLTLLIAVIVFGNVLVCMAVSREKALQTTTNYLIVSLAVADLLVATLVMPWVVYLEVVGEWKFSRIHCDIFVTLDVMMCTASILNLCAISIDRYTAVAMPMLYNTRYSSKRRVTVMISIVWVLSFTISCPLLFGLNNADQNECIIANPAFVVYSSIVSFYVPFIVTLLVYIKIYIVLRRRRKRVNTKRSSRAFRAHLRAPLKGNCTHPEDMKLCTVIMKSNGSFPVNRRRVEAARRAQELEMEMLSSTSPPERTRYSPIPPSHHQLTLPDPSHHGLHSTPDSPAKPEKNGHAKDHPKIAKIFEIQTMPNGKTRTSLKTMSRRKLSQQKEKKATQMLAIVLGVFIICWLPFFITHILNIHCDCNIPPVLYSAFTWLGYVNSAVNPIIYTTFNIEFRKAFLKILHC
#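 Agonist mode: compounds alone added to overnight-plated D2 PathHunter cells for 90 min at 37 C, with 57 uM final dopamine (EC100) defining full response. Beta-arrestin recruitment detected by chemiluminescent reagent, read after 1 h at ambient temperature.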
# D2 PAM-1 – D2 dopamine receptor (human) potentiation; AID 485347; 340,000 tested, 0.34% active; potentiation, % at 10 µM; HEK293 T-REx D2, calcium flux, EC20 dopamine potentiation;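 active means potentiation over 3 SD above the plate norm, cut at about 30% in these data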; further: 0% is about no effect
#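 Calcium flux readout, no-wash dye, 1 read/s. Inducible HEK293 Trex D2 line, overnight 30 C. Compound alone 180 s (agonist flags), then EC20 dopamine, another 180 s to score potentiation.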
# D2 PAM-2 – potentiates the human D2 dopamine receptor allosterically. AID 624464. DiscoveRx D2 beta-arrestin cells, luminescence, 90 min; 100% = 57 uM dopamine signal. potentiation, % (concentration not given with the values). P14416. 360,000 tested, 0.23% active; in the data active means potentiation above about 50%; inconclusive means mostly about 30% to 49%
#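 D2 cells co-treated with compound plus 50 nM dopamine (EC20) for 90 min at 37 deg C to detect potentiation. Beta-arrestin recruitment was read as enzyme-fragment luminescence after 1 h at ambient temperature. Full response was set by 57 uM dopamine.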
# D2 ag-2 – activates the human D2 dopamine receptor; P14416; HEK293 T-REx D2 cells, calcium flux agonist mode; activation, % at 2 µM; 340,000 tested, 0.53% active; AID 485358;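 active means activation over 3 SD above normal in the single-dose calcium agonist read, cut at about 30% in these data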; further: 0% is about no effect
#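 Tetracycline-induced HEK293 Trex cells with D2 receptor force-coupled to calcium signaling, plated overnight at 30 C and loaded with no-wash calcium dye. Calcium flux read kinetically for 180 s after compound addition; responses flag agonists.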
# D2 antagonist – antagonizes the human D2 dopamine receptor; 340,000 tested, 2% active; P14416; AID 485344; HEK293 TREx D2 cells, calcium flux, dopamine EC80; inhibition, % at 10 µM; in the data active means inhibition above about 30%; inactive means below that, where a call was filed; further: 0% is about no effect
#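 Calcium mobilization kinetics were recorded at 1 s intervals in tetracycline-induced HEK293 T-REx D2 cells, first for 180 s after compound addition and then 180 s after EC80 dopamine.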
# * = called active by the depositor; u = inconclusive; x = no result given; ! = a repeat was not active. A selection: hits, their analogues and other compounds. The true share with any hit is near 2.4%.
SMILES,D2 ag-1,D2 PAM-1,D2 PAM-2,D2 ag-2,D2 antagonist
CCOc1ccc(C(=O)NCC(c2cccs2)N(C)C)cc1OCC (stereo not drawn),-2,-28,-26,-1,51*
CN1C(=O)Cc2cc(S(=O)(=O)CCC(=O)N3CCN(c4cccc(Cl)c4)CC3)ccc21,x,14,x,0,x
CC(C)(C)c1ccc(C(=O)Nc2ccc([N+](=O)[O-])cn2)cc1,-2,-27,-27,0,36*
N#CCc1c(C#N)c(N)nc(N2CCN(Cc3ccc4c(c3)OCO4)CC2)c1C#N,-1,-35,-28,2,18
COc1cccc(CC(=O)Nc2sc3c(c2C(N)=O)CCCC3)c1,2,-9,-1,0,39*
CCc1nc(-c2cc(S(=O)(=O)N3CCN(c4ccc(F)cc4)CC3)ccc2OC)no1,x,-2,x,1,x
CC(C)Oc1ccc(CN2CCc3nc(Nc4ccc5c(c4)OCCO5)ncc3C2)cc1,x,6,x,2,x
Cc1cccc(N2CCN(C(=O)Cn3ncc4c3-c3ccccc3OC4)CC2)c1C,x,-19,x,0,x
C=CCN(c1ccc(C(=O)Nc2cccc([N+](=O)[O-])c2)cc1)S(C)(=O)=O,2,-29,-17,0,37*
CC1=C(C(N)=O)C(c2ccc(C)cc2)n2nc(SCc3ccccc3F)nc2N1 (stereo not drawn),x,-6,x,1,x
Cc1cc(N2CCC(N(C)C3CCCC3)CC2)nc2cc(O)ccc12,-3,6,-6,0,48*
CCc1ccc(NC(=O)Nc2ccccc2OCc2cc(=O)n3ccccc3n2)cc1,x,-6,x,1,x
CCOc1ccc(S(=O)(=O)N(C(=O)c2ccco2)c2cc3sc(=O)oc3c3ccccc23)cc1,u,3,150*,0,-1
COc1ccc(OC)c(NC(=O)CCN2CCN(C)CC2)c1,4,-3,0,1,4
COc1cc(NC(=S)N2CCN(c3ccccn3)CC2)c(OC)cc1Cl,7,-9,-4,34*,12
O=C1C(=O)c2cccnc2-c2ncccc21,56*,x,u,x,x
CNS(=O)(=O)c1ccc(C(C)(C)C)cc1,-2,-24,-2,1,65*
Cc1cccc(NC(=O)NC(C)C(c2cccs2)N2CCOCC2)c1 (stereo not drawn),-6,11,-10,1,30*
CCOC(=O)c1ccc(NC(=O)CCC(=O)N2CCSc3ccccc32)cc1,x,-1,x,x,x
Cc1ccc(NC(=O)CC2SC(=O)NC2=O)cc1 (stereo not drawn),-9,7,-18,0,-8
Cc1c(Cl)c([N+](=O)[O-])nn1CC(=O)NCc1cccnc1,3,-2,0,0,39*
CCCC(C)c1nnc(NC(=O)CS(=O)(=O)Cc2ccccc2)s1 (stereo not drawn),2,30*,9,0,-2
CNC(=S)NC1CC2CCCC(C1)N2Cc1ccc(C)cc1 (stereo not drawn),-4,-25,-20,0,81*
Cc1ccc(CSc2c(C)cnc3c2c(=O)n(C)c(=O)n3C)cc1,x,-2,x,0,x
CCOc1cccc2sc(N(CCN(C)C)C(=O)c3ccc(Br)s3)nc12,-6,-10,-18,0,33*
SMILES,D2 ag-1,D2 PAM-1,D2 PAM-2,D2 ag-2,D2 antagonist
CC1=C(C(=O)Nc2ccccc2)C(c2ccccc2Cl)n2ncc(C(=O)Nc3cccc(C)c3)c2N1 (stereo not drawn),x,2,x,0,x
C/C(=N\NC(=O)c1c[nH]c2ccccc12)c1ccc(C)s1,-2,17,-12,-1,2
CCc1ccc(-n2nc(C)c3c(C)cc(=O)n(CC(=O)N4CCCc5ccccc54)c32)cc1,x,-3,x,0,x
O=C(NC1CCCC1)c1ccc2nc(-c3ccco3)c(-c3ccco3)nc2c1,7,-7,26,-1,33*
O=C(O)/C=C/c1ccc([N+](=O)[O-])o1,14,2,2,1,18
CN(C)CCNc1oc(-c2ccccc2Cl)nc1S(=O)(=O)c1ccccc1,-4,-4,-4,0,6
Nc1c(C(=O)Nc2ccccc2)nnn1Cc1ccc(F)cc1Cl,x,-6,x,11,x
Cc1nc2ccn(Cc3ccco3)c(=O)c2cc1C(=O)N1CCN(c2ccc(F)cc2)CC1,x,9,x,-1,x
CCOC(=O)c1ccc(N2C(=O)c3n[nH]c(-c4ccco4)c3C2c2ccccc2OC)cc1 (stereo not drawn),x,-2,x,0,x
Cc1ccc(S(=O)(=O)c2cnc(SCC(=O)Nc3cc(C)cc(C)c3)nc2N)cc1,x,4,x,x,x
Cc1ccc(C)n1-c1c(C(=O)NCCC(C)C)sc2ncccc12,x,2,x,-2,x
Cc1ccc(S(=O)(=O)N(C)C[C@@H]2OCCCC[C@H](C)Oc3ccc(NC(=O)Nc4ccc(F)cc4)cc3C(=O)N([C@H](C)CO)C[C@H]2C)cc1,-12,x,-11,x,x
O=S(=O)(c1ccc(NC(=S)N/N=C/c2ccc(Oc3ccccc3)cc2)cc1)N1CCOCC1,4,-12,-5,1,8
Cc1c(Cl)cccc1NC(=O)Nc1c[nH]c(=O)[nH]c1=O,x,9,x,1,x
CC(=O)N1CCc2c(sc3c2c(=O)n(-c2ccc(C)cc2)c(=O)n3Cc2c(F)cccc2Cl)C1,x,19,x,1,x
O=C(NCc1ccccc1)Nc1cccn(Cc2ccccc2Cl)c1=O,-3,-7,-4,-2,33*
CCc1nnc(NC(=O)C(C)N2C(=O)C3C4C=CC(C4)C3C2=O)s1 (stereo not drawn),-2,-10,-4,1,33*
Cc1c(C(=O)N/N=C/c2ccoc2)cccc1[N+](=O)[O-],2,12,-9,-1,67*
CCCN1CCC(Oc2cccc(C(=O)NCCc3ccccc3)c2)CC1,-3,31*,-6,0,-2
CC(C)CCNC(=O)CCn1c(=O)c2cccn2c2cccnc21,x,-4,x,-2,x
CC(CCc1ccccc1)NC(=O)C(=O)Nc1ccccc1 (stereo not drawn),0,6,-12,0,72*
CSc1ccc(S(=O)(=O)NCC(=O)OCC(=O)NCCc2ccccc2)cc1[N+](=O)[O-],2,14,3,-1,33*
Cc1nc2scc(C)n2c(=O)c1S(=O)(=O)N1CCN(c2ccccc2)CC1,1,0,0,-1,32*
CN1CCN(c2ccccc2/C=C2/C(=O)Nc3ccccc32)CC1,-4,-26,-13,3,37*
Cc1c(C(=O)NCc2ccccc2)sc2nc3n(c(=O)c12)CCC3,x,-5,x,-1,x
O=C(C1CCCN(Cc2ccc3c(c2)OCO3)C1)N1CCCC1 (stereo not drawn),-1,1,-4,0,-13
